This passage reports IC50 and inhibition results from PubChem BioAssay AID624351 (Southern Research Specialized Biocontainment Screening …, 2012).

Out of some 2,400 compounds screened, about 1,400 (58%) were called active. So high a share suggests a set chosen from earlier hits. Some of the results follow. Values without a mark were called inactive.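 Rule for the calls: active = inhibition of 30% or more at any tested dose; inconclusive = primary hits over the limit that were never retested; inactive = the rest.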

The IC50 is the concentration that inhibits the measured activity by half. One may read the inhibition as the change of the read-out against control, counted positive when it falls.

This assay is described as follows: ADP Hunter readout inhibition without MgcRacGAP – biochemical, coupled enzyme counter-screen, artefact control for MgcRacGAP inhibitor project, dose response (AID 624351).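 For inhibition: 0% = median positive control wells and 100% = median negative control wells.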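 Note: signal is the ADP detection kit reading of free GDP without any GAP enzyme.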 To be noted: fluorescence, no MgcRacGAP; series mostly up to 80 µM. In general terms: The purpose of a counterscreen is to sort out artefacts and off-target activity.
Regarding `Cc1cccc(C)c1OCCCCN1CCNCC1`, the IC50 result is “inactive”.
With `COc1cccc(CN2CCN(Cc3cc(OC)c(OC)c(OC)c3)CC2)c1OC`, the IC50 entry was “inactive”.
Same read-out and setting: for `S=c1[nH]c2ccccc2n2c(=S)[nH]nc12` the value was 51.8 µM (active); for `Cc1ccc(SCCN2CCN(Cc3ccccc3)CC2)cc1`, “inactive”.
On the same count and under the same terms, for `O=C(N/N=C/c1ccc(O)c(O)c1)c1ccc(-n2cnnn2)cc1` the value was 18.7 µM (active).
On the same count and under the same terms, for `CC(=O)N1CCC(=NNC(=O)c2cc3ccccc3cc2O)CC1` the value was “inactive”; for `O=C(NN=Cc1ccc(O)cc1)c1ccccc1NS(=O)(=O)c1cccs1`, 75.6 µM (active).
For `O=C(CSc1cn[nH]n1)Nc1cccc(C(=O)O)c1`, the IC50 result is “inactive”.
The same measure, in the same setting: for `O=C(Nc1ccccc1)c1cccc(-c2nnc(-c3ccccc3)o2)c1` the value was “inactive”.
Same read-out and setting: as for `Cc1cc(-c2n[nH]c(=S)n2/N=C/c2cccs2)n[nH]1`, the figure is 78.7 µM (active); as for `O=C(Cc1cccs1)N/N=C\c1ccc(O)cc1`, 42.6 µM (active).
For `CC(=O)OCCNc1cc(N2CCN(C)CC2)c2noc3c2c1C(=O)c1ccccc1-3`, the inhibition was -4.34% [at 10 µM].
As for `CCOc1cc(/C=N/NC(=O)C(OC)c2ccccc2)ccc1O` (stereo not given), the IC50 was 58.2 µM (active).
On the same count and under the same terms, for `COc1cc(/C=N\NC(=O)c2c(C)nc3cc(C)ccn23)ccc1O` the value was 50.4 µM (active); for `COC(=O)CCNCCSc1nnc(-c2ccco2)n1Cc1ccccc1`, “inactive”; for `Nc1ccc2[nH]c(=S)sc2c1`, “inactive”.
Still for that read-out and setting: for `CN(C)c1ccc(NC(=O)COC(=O)c2ccc3c(c2)OCO3)cc1` the value was 67 µM (active).
In the case of `COc1ccc(OCC(O)CN2CCCC2)cc1` (stereo not given), the IC50 entry was “inactive”.
Same read-out and setting: as for `COc1ccc(OC)c(CN2CCSCC2)c1`, the entry is “inactive”; as for `COc1ccccc1NS(=O)(=O)c1cc(N)ccc1N1CCCC1`, 75.2 µM (active); as for `COc1ccc(N2CCC(CNC(=S)Nc3cc(C)cc(C)c3)C2)cc1` (stereo not given), “inactive”.
Same read-out and setting: as for `O=C(CNC(=O)c1ccco1)N/N=C/c1ccc(O)cc1O`, the figure is 78.5 µM (active); as for `COc1ccc(OC)c(CN2CCN(Cc3cccc4ccccc34)CC2)c1`, “inactive”.
The same measure, in the same setting: for `Cc1cc(O)ccc1NC(=O)c1ccccc1` the value was 71 µM (active); for `CC1CCCC(N2CCN(C(=O)c3ccc([N+](=O)[O-])cc3)CC2)C1` (stereo not given), “inactive”; for `Cn1c(N=Nc2ccc(N3CCOCC3)cc2)[n+](C)c2ccccc21`, 58.3 µM (active).
With `COc1ccc(CN(C)CCc2ccccn2)cc1OC`, the IC50 result is “inactive”.
The same measure, in the same setting: as for `COc1cc(/C=C/C(=O)OCC(=O)Nc2cccc(F)c2)ccc1O`, the figure is 41 µM (active); as for `Nc1ccc2c(c1)C(=O)c1cc(N)c(Cl)cc1-2`, 49.2 µM (active).
Same read-out and setting: for `O=C1C(SCCO)=C(SCCO)C(=O)c2ccccc21` the value was “inactive”; for `Cc1cccc(N2C(S)=C(C#N)C(=O)NC2c2cccs2)c1` (stereo not given), “inactive”.
On the same count and under the same terms, as for `O=C(CN1CCCCCC1)Nc1nc2ccccc2s1`, the entry is “inactive”.
With `CN(C)c1nc(=NCc2cccs2)ss1`, the IC50 entry was “inactive”.
The same measure, in the same setting: for `O=C(/C=C/c1ccc(O)c(O)c1)OC(Cc1ccc(O)c(O)c1)C(=O)O` (stereo not given) the value was 44.1 µM (active); for `CN(C)c1ccc2c(c1)C(=NO)c1ccccc1-2`, 42.8 µM (active); for `O=C(Nc1ccc(O)cc1)c1cccc(Oc2ccc([N+](=O)[O-])cc2)c1`, 48.2 µM (active).
Take `O=C(NC(=S)N1CCN(c2ccc(O)cc2)CC1)c1ccco1`: the IC50 is 38.7 µM (active).
Regarding `C/C(=N\Nc1cccc2cccnc12)c1ccc[nH]1`, the IC50 entry is “inactive”.
Regarding `COC(=O)c1cc(NCc2ccccc2F)ccc1N1CCOCC1`, the IC50 entry is “inactive”.
Still for that read-out and setting: as for `Cc1ccc(S(=O)(=O)N2CCOCC2)cc1NC(=O)CNCc1cccnc1`, the entry is “inactive”.
`COc1cc(/C=C2\SC(N)=NC2=O)cc(Cl)c1O`: the IC50 was 45.7 µM (active).
As to `Cc1cc(N)c2cc(NC(=O)/C=C/c3ccccc3Cl)ccc2n1`, the IC50 entry was “inactive”.
On the same count and under the same terms, as for `c1ccc(-c2ccccc2OCCCCn2ccnc2)cc1`, the entry is “inactive”; as for `COc1cc2cc(-c3ccc(O)cc3O)nc(C)c2cc1OC`, 45.1 µM (active).
Regarding `COc1ccc(/C=N\NC(=O)c2ccc(=O)[nH]n2)cc1O`, the IC50 is 26 µM (active).
For `CCN1C(=O)/C(=C2/C=Cc3cc(C)ccc3N2CC)N(C)C1=S`, the IC50 is 50.7 µM (active).
On the same count and under the same terms, for `CCOC(=O)c1[nH]c2ccccc2c1NC(=S)Nc1cccc(C)c1C` the value was 46 µM (active); for `COc1cc(C2NC(=O)C(C#N)=C(S)N2c2ccccc2)ccc1OC(C)C` (stereo not given), “inactive”.
Same read-out and setting: for `Cc1ccc(/C=C2/C(=O)c3ccc(C(=O)O)cc3C2=O)o1` the value was “inactive”; for `CCN(CC)c1ccc(NC(=O)CCN2C(=O)c3ccccc3S2(=O)=O)c(C)c1`, “inactive”; for `COc1cc(CNc2ccc(N3CCOCC3)cc2)cc(Br)c1OC`, 12.5 µM (active).
Still for that read-out and setting: for `COc1cc(/C=N/NC(=O)NC23CC4CC(CC(C4)C2)C3)ccc1O` the value was 56.2 µM (active); for `CC(=O)Nc1ccc(Nc2ccccc2)cc1`, 75.5 µM (active); for `CCc1ccccc1NC(=S)NCC1CCN(c2ccc(OC)cc2)C1` (stereo not given), 65.3 µM (active).
On to `COc1ccc(N2CCN(C(CNS(=O)(=O)c3ccc4c(c3)OCCO4)c3ccco3)CC2)cc1` (stereo not given), for which the IC50 result was “inactive”.
On the same count and under the same terms, for `CN1CCN(/N=C/c2nc(-c3ccccc3)n3ccccc23)CC1` the value was 35.6 µM (active).
On the same count and under the same terms, for `CCOc1cc(/C=N\NC(=O)CC(=O)NCCc2ccccc2)ccc1O` the value was 46 µM (active); for `O=C1/C(=C\c2ccc(O)c(O)c2)N=C2CCCCCN12`, 18.3 µM (active).
The same measure, in the same setting: as for `CCOc1cc(CNc2ccc3[nH]c(=O)[nH]c3c2)ccc1OCC(=O)NC(C)(C)C`, the figure is 67.7 µM (active).
Turning to `COc1cc(OC)c(OC)cc1/C=N/N(C)c1ccccc1`, the IC50 was 56.4 µM (active).
Regarding `CCN(CC)CCCNc1ccc2ncn3c4ccc(O)cc4c(=O)c1c23`, the IC50 entry is “inactive”.
On the same count and under the same terms, for `CC1CCCCN1CC(=O)Nc1ccc(N2CCCCCC2)cc1` (stereo not given) the value was “inactive”; for `Nc1ccc2c(c1)[nH]c(=O)c1cc(N)ccc12`, 16.6 µM (active).
For `O=C(CN1CCCCCC1)NN(Cc1ccccc1)c1ccccc1`, the IC50 result is “inactive”.
For `Fc1ccc(CNCc2ccccc2Cl)cc1`, the IC50 result was “inactive”.
Take `CCOc1cc(/C=C2\SC(N3CCCC(C)C3)=NC2=O)ccc1O` (stereo not given): the IC50 was 33.4 µM (active).
Same read-out and setting: for `COc1ccccc1N1CCN(CC(=O)c2ccc(F)cc2)CC1` the value was “inactive”; for `CCN1CCN(C(=S)NCC2CCCO2)CC1` (stereo not given), “inactive”; for `CCOc1ccc(OCCOCCN2CCCC2)cc1`, “inactive”.
Same read-out and setting: as for `CC(C1SC(=S)NC1=O)C1SC(=S)NC1=O` (stereo not given), the entry is “inactive”; as for `COc1ccc(NC2CCCN(C(=O)CCN3Cc4ccccc4C3=O)C2)cc1` (stereo not given), 63 µM (active); as for `COc1c(-c2ccc(O)c(O)c2)oc2cc(O)cc(O)c2c1=O`, 34 µM (active).
As to `Cc1cc2nc(/N=C(\N)NC(=O)N3c4ccccc4Sc4ccccc43)nc(C)c2cc1C`, the IC50 result was “inactive”.
The same measure, in the same setting: as for `Cc1cccc(N2C(S)=C(C#N)C(=O)NC2c2ccco2)c1` (stereo not given), the entry is “inactive”.
The same measure, in the same setting: for `CCN(CC)c1ccc(/C=N/NC(=O)OC)c(O)c1` the value was 62.6 µM (active); for `O=C1C=CC2(O[C@H](c3ccccc3)[C@@H](c3ccccc3)O2)[C@H](Sc2ccccc2O)C1`, “inactive”; for `CCN(CC)c1ccc(S(=O)(=O)N2CCOCC2)cc1NC(=O)CN1CCN(Cc2ccccc2)CC1`, “inactive”.
Turning to `COc1ccc2c(c1)-c1c(ssc1=S)C(C)(C)N2`, the IC50 is 33.6 µM (active).
On the same count and under the same terms, as for `Nc1ccc(N2CCN(c3ccc(F)cc3)CC2)cc1`, the figure is 19.9 µM (active); as for `O=C(NC(=S)Nc1cccc2c(O)cccc12)c1ccco1`, 42.5 µM (active).
The same measure, in the same setting: for `N#CCCN(CCC#N)c1nncs1` the value was “inactive”; for `CC(Oc1ccc(Cl)cc1Cl)C(=O)Nc1ccc(O)cc1` (stereo not given), 46.9 µM (active).
For the molecule `CC1=NN(c2cccc(C(=O)O)c2)C(=O)/C1=C\C=C\c1ccco1`, the IC50 entry is “inactive”.
The same measure, in the same setting: for `CN(C)c1ccc(N=c2sc3ccccc3n2C)cc1` the value was 26.7 µM (active); for `COc1ccc(CCNc2nc(=S)[nH]c3cc(OC)c(OC)cc23)cc1OC`, “inactive”; for `c1coc(CSSCc2ccco2)c1`, “inactive”.
The same measure, in the same setting: for `Cc1cccc(/C(N)=N/OC(=O)N2c3ccccc3Sc3ccccc32)c1` the value was “inactive”; for `CN1CCN(C(=O)c2sc(=S)n(-c3ccccc3)c2N)CC1`, “inactive”; for `O=C(N/N=C/c1ccc(O)cc1)NC12CC3CC(CC(C3)C1)C2`, 53 µM (active).
On to `O=c1[nH]c2ccccc2n2c(=S)[nH]nc12`, for which the IC50 is 78.8 µM (active).
On the same count and under the same terms, as for `CCCS(=O)(=O)N1CCN(C2CCC(C)CC2)CC1` (stereo not given), the entry is “inactive”; as for `COc1cc(/C=N/NC(=O)C2CCN(CC(O)COCc3ccccc3)CC2)ccc1O` (stereo not given), 34.1 µM (active).
Still for that read-out and setting: as for `O=C1NC(=S)S/C1=C1\Sc2ccccc2N1CCCS(=O)(=O)O`, the entry is “inactive”.
As for `Cn1c(=O)c2[nH]c(=S)n(Cc3ccccc3)c2n(C)c1=O`, the IC50 was 18.4 µM (active).
Still for that read-out and setting: for `C[n+]1ccc(/C=C/c2ccccc2O)c2ccccc21` the value was “inactive”.
For `CCOC(=O)c1sc(/N=C/c2ccc(O)cc2O)cc1C`, the IC50 is 24.7 µM (active).
The same measure, in the same setting: for `CCn1nc(NS(=O)(=O)c2ccccc2[N+](=O)[O-])c2cc3ccc(C)cc3nc21` the value was “inactive”; for `CCN(CC)CC(=O)NN(Cc1ccccc1)c1ccccc1`, “inactive”.
Regarding `COc1ccc(N2C(S)=C(C#N)C(=O)NC2c2ccco2)cc1` (stereo not given), the IC50 result is “inactive”.
Regarding `CC(=O)Nc1cccc2cc(O)ccc12`, the IC50 was 35.8 µM (active).
Regarding `CCOC(=O)N1CCC(N2CCN(S(=O)(=O)c3ccc4ccccc4c3)CC2)CC1`, the IC50 entry was “inactive”.
The same measure, in the same setting: as for `COc1cc(/C=N/n2nnnc2N)ccc1O`, the figure is 18.4 µM (active).
`COCCNCc1nc2sc(C)c(-c3ccccc3)c2c(=O)[nH]1`: the IC50 result is “inactive”.
On the same count and under the same terms, for `COC(=O)C1CCN(C(=O)COC(=O)/C=C/c2ccc(O)c(OC)c2)CC1` the value was 44 µM (active); for `COc1cc(/C=N/NC(=O)c2cc3ccccc3[nH]2)ccc1O`, 20.8 µM (active).
Consider `COc1cc(C=C2C(=O)c3ccccc3C2=O)cc(OC)c1OC`, for which the IC50 entry was “inactive”.
As for `COc1ccc(NCc2cc3ccccc3[nH]c2=O)cc1`, the IC50 is 77.4 µM (active).
The same measure, in the same setting: as for `CN(C)c1ccc(Sc2ccc3nc(N)nc(N)c3c2)cc1`, the figure is 53.7 µM (active); as for `Oc1ccc(-c2csc(-c3cccnc3)n2)cc1O`, 11 µM (active); as for `O=C1C=C(Nc2ccc(O)cc2)C(=O)c2ccccc21`, 24.7 µM (active).
